From paper PMC7862700, “An all-to-all approach to the identification of sequence-specific readers for epigenetic DNA modifications on cytosine”

Experiments:
Experiment in all cases: DAPPL (digital affinity profiling via proximity ligation, sequencing); 10 mM Tris-HCl pH 7.5, 50 mM NaCl, 1 mM DTT, 4% glycerol, room temperature, 30 min; GST-TFs on glutathione beads, 16-mer random dsDNA library, 0.1% formaldehyde crosslink after washing; high values mean tight binding
Details in all cases: protein: recombinant; tags: N-terminal GST; dsDNA, one strand shown
ELK1 = molecular target: T1, ELK1 (Homo sapiens, UniProt P19419 1-428)
T1 sequence: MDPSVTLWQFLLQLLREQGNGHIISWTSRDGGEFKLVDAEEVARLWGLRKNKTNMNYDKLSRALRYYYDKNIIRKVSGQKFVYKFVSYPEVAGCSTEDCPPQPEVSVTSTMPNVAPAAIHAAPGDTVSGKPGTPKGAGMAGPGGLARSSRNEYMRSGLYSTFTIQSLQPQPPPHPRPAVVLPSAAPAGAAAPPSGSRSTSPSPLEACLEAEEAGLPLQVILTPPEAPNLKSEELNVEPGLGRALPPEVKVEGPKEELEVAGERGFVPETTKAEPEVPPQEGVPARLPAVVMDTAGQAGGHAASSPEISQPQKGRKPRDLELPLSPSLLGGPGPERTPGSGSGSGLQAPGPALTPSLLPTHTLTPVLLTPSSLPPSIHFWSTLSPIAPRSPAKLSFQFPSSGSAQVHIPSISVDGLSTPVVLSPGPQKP
Outline: (§1)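 Human transcription factors fused to GST were expressed in yeast, captured on glutathione beads, given DNA barcodes and pooled with a GST-only negative control. Pools were incubated with 200 nmole of a 16-mer random double-stranded DNA library in Tris/NaCl/DTT/glycerol buffer at room temperature for 30 min. They were then washed, crosslinked with 0.1% formaldehyde, proximity-ligated (BsaI/T4 ligase, 1 h, 37 °C), PCR-amplified and sequenced on an Illumina NextSeq500. Binding signal is each 6-mer's read frequency for a factor divided by its frequency for the GST control.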

GABPA = molecular target: T2, GABPA (Homo sapiens, UniProt Q06546 1-454)
T2 sequence: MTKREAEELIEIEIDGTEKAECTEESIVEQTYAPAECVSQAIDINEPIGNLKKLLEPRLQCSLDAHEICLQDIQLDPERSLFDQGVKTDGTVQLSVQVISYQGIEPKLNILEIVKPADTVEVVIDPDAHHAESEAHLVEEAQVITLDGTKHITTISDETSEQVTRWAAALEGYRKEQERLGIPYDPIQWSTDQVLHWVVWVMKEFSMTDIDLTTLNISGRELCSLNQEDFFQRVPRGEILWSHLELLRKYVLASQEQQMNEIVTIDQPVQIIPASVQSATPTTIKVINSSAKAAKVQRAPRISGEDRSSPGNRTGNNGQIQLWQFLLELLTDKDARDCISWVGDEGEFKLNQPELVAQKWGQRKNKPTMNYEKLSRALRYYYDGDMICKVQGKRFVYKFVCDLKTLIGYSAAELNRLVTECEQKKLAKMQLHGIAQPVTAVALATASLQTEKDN
Outline: as §1

EHF = molecular target: T3, EHF (Homo sapiens, UniProt Q9NZC4 1-300)
T3 sequence: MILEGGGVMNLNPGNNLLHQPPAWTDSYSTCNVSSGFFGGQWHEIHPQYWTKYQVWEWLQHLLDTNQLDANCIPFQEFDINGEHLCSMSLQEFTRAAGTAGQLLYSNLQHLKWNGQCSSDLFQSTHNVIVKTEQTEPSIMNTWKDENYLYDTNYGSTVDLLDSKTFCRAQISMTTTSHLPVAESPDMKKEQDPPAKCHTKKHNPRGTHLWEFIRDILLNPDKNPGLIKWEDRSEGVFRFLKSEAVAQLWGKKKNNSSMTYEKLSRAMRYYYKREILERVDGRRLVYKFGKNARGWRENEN
Outline: as §1

ELK3 = molecular target: T4, ELK3 (Homo sapiens, UniProt P41970 1-407)
T4 sequence: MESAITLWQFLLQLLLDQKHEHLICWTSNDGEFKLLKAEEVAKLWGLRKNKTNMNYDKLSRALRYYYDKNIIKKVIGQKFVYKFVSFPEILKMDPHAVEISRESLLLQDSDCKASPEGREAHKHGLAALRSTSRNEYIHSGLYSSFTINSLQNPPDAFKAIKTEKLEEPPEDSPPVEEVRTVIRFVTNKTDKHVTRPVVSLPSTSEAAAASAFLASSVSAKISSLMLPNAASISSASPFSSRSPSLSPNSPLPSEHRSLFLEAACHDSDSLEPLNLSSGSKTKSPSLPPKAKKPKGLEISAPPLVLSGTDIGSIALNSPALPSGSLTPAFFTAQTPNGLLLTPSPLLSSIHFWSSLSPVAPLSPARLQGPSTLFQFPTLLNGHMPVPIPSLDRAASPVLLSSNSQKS
Outline: as §1

SPIC = molecular target: T5, SPIC (Homo sapiens, UniProt Q8N5J4 1-248)
T5 sequence: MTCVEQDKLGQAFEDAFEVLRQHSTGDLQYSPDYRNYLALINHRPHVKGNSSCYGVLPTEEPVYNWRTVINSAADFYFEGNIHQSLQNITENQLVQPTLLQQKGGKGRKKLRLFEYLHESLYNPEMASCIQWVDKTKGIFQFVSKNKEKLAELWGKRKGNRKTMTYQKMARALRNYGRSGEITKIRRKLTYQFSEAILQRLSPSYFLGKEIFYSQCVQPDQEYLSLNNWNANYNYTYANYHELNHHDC
Outline: as §1

ELK4 = molecular target: T6, ELK4 (Homo sapiens, UniProt P28324-2 1-405)
T6 sequence: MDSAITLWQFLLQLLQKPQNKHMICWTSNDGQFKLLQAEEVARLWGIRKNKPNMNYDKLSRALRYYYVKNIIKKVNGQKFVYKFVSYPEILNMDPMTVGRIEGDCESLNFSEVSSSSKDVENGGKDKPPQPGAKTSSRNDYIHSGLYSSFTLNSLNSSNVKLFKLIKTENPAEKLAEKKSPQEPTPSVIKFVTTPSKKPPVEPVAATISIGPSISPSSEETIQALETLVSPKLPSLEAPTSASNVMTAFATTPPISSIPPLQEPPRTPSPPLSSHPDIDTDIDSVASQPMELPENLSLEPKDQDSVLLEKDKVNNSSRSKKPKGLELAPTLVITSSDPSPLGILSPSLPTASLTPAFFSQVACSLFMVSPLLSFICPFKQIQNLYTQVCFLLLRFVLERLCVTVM
Outline: as §1

ETV2 = molecular target: T7, ETV2 (Homo sapiens, UniProt O00321 1-342)
T7 sequence: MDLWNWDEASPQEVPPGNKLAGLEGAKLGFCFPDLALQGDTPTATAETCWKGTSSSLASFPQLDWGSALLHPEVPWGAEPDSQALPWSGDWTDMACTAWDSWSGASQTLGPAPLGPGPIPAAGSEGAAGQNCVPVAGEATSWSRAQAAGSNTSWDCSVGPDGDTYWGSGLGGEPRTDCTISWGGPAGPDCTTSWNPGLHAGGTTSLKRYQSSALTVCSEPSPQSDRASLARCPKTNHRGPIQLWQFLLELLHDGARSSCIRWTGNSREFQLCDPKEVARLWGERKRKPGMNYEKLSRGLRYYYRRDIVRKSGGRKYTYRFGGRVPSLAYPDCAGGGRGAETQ
Outline: as §1

ERF = molecular target: T8, ERF (Homo sapiens, UniProt P50548 1-548)
T8 sequence: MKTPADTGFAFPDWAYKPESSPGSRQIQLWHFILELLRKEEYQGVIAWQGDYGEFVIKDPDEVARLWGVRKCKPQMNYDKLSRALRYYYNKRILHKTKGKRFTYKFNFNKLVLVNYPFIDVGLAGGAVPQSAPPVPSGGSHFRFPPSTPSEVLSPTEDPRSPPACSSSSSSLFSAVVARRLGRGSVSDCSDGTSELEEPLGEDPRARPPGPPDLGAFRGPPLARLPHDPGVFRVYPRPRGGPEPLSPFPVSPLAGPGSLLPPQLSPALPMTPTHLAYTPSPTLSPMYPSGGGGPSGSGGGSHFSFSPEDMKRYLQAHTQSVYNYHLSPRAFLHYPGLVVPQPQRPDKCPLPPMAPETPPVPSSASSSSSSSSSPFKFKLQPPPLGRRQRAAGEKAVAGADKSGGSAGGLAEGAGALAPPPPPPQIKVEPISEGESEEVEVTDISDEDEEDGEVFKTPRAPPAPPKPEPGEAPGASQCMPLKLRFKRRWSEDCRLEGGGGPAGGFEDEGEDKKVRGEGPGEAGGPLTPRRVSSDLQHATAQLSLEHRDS
Outline: as §1

ETS2 = molecular target: T9, ETS2 (Homo sapiens, UniProt P15036 1-469)
T9 sequence: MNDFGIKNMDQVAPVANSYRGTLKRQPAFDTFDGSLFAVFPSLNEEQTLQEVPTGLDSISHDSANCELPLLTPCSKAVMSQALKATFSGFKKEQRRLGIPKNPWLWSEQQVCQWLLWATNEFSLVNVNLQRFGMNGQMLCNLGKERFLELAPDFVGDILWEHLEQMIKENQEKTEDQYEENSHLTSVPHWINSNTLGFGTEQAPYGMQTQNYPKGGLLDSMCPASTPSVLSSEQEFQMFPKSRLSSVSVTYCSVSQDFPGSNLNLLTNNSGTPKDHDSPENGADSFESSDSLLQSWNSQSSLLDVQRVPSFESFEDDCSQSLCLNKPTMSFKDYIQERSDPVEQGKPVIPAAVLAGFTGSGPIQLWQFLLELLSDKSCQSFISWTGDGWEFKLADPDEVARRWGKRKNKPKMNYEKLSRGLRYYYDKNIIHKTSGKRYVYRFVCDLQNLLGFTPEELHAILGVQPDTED
Outline: as §1

ETV7 = molecular target: T10, ETV7 (Homo sapiens, UniProt Q9Y603 1-341)
T10 sequence: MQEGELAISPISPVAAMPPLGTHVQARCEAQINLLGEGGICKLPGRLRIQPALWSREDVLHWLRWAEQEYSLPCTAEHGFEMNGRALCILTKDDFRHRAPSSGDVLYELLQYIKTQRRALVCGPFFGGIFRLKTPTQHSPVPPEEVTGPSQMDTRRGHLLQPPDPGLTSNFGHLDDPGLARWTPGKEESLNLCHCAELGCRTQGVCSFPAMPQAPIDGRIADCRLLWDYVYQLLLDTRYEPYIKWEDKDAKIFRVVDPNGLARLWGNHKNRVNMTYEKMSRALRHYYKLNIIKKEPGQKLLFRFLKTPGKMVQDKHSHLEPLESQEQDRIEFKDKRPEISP
Outline: as §1

ERG = molecular target: T11, ERG (Homo sapiens, UniProt P11308 1-479)
T11 sequence: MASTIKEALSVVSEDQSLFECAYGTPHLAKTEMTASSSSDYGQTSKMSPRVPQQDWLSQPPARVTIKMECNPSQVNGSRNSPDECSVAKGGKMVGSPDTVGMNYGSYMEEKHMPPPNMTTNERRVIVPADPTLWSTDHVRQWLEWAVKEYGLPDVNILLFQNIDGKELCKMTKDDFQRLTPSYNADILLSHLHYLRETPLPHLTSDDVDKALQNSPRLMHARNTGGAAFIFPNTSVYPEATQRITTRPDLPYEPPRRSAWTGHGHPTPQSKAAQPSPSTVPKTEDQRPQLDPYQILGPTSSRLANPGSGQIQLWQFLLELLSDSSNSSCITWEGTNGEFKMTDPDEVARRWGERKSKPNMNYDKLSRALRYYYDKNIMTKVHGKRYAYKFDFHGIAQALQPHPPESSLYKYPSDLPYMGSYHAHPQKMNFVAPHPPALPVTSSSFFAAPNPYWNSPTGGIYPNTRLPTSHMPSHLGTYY
Outline: as §1

SPIB = SPIB (Homo sapiens, UniProt Q01892 1-262)
Chain of SPIB (Q01892 whole entry): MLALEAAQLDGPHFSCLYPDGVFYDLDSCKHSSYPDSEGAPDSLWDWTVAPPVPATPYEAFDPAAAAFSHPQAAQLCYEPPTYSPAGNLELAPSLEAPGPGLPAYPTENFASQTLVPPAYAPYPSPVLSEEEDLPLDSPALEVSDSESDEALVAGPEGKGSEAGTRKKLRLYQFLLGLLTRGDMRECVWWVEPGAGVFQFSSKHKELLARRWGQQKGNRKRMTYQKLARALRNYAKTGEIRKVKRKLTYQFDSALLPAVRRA
Outline: as §1

ETV1 = ETV1 (Homo sapiens, UniProt P50549 1-477)
Chain of ETV1 (P50549 whole entry): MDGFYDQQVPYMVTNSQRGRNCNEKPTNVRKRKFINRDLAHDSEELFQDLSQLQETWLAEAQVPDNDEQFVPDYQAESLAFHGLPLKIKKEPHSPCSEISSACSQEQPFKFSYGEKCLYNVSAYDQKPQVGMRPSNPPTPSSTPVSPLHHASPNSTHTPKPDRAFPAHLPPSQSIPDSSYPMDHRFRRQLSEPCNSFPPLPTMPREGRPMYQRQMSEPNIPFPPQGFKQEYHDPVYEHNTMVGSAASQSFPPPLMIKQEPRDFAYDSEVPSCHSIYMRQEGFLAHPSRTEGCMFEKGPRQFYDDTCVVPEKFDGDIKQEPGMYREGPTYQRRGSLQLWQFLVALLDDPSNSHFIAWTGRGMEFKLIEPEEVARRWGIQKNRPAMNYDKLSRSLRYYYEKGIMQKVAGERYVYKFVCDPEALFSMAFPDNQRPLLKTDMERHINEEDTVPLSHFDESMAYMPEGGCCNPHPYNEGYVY
Outline: as §1

ETV3 = molecular target: T12, ETV3 (Homo sapiens, UniProt P41162-2 1-143)
T12 sequence: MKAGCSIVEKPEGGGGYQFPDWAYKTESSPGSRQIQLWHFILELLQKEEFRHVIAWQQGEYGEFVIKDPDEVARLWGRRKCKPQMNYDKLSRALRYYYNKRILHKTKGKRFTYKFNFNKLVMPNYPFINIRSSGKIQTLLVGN
Outline: as §1

ETV6 = ETV6 (Homo sapiens, UniProt P41212 1-452)
Chain of ETV6 (P41212 whole entry): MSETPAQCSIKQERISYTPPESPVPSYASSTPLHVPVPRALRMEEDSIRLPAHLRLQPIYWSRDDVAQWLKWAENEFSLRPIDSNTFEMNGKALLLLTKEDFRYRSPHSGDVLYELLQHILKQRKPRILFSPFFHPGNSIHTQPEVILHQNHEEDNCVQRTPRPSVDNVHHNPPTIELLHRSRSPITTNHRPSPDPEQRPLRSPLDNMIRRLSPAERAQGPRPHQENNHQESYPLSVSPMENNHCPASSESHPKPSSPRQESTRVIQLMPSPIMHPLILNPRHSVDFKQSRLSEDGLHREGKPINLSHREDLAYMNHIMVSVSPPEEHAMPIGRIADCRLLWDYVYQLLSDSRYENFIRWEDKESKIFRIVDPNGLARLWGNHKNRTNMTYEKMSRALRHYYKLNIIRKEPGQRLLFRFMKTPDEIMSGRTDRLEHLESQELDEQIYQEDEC
Outline: as §1

Sequence	binding signal (ELK1)	binding signal (GABPA)	binding signal (EHF)	binding signal (ELK3)	binding signal (SPIC)	binding signal (ELK4)	binding signal (ETV2)	binding signal (ERF)	binding signal (ETS2)	binding signal (ETV7)	binding signal (ERG)	binding signal (SPIB)	binding signal (ETV1)	binding signal (ETV3)	binding signal (ETV6)
ATAGGG	1.01 fold enrichment (6-mer frequency, TF over GST control)	1.03 fold enrichment (6-mer frequency, TF over GST control)	1.01 fold enrichment (6-mer frequency, TF over GST control)	1.06 fold enrichment (6-mer frequency, TF over GST control)	1.08 fold enrichment (6-mer frequency, TF over GST control)	1.06 fold enrichment (6-mer frequency, TF over GST control)	1.08 fold enrichment (6-mer frequency, TF over GST control)	1.14 fold enrichment (6-mer frequency, TF over GST control)	1.01 fold enrichment (6-mer frequency, TF over GST control)	1.09 fold enrichment (6-mer frequency, TF over GST control)					
AGCGTC	1.05 fold enrichment (6-mer frequency, TF over GST control)	1.07 fold enrichment (6-mer frequency, TF over GST control)		1.05 fold enrichment (6-mer frequency, TF over GST control)	1.11 fold enrichment (6-mer frequency, TF over GST control)	1.01 fold enrichment (6-mer frequency, TF over GST control)		1.07 fold enrichment (6-mer frequency, TF over GST control)	1.02 fold enrichment (6-mer frequency, TF over GST control)	1.06 fold enrichment (6-mer frequency, TF over GST control)	1.1 fold enrichment (6-mer frequency, TF over GST control)	1.04 fold enrichment (6-mer frequency, TF over GST control)	1.04 fold enrichment (6-mer frequency, TF over GST control)	1.01 fold enrichment (6-mer frequency, TF over GST control)	1.02 fold enrichment (6-mer frequency, TF over GST control)
